Methyltransferases – Primary Screen for Target Class Profiling of Small Molecule Inhibitors of Methyltransferases; purified enzyme, MTase-Glo SAH luminescence; active compounds read low; calls only at 40 µM; 3.9% of 25,000 active; AID 1745853, 2022; call rule not given here
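Each enzyme was assayed with SAM and its substrate. SAH formation detected by MTase-Glo luminescence; single-point 40 uM screen[…].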
An asterisk follows results filed as active; i = inactive; + = active, no number. This is one part of a sample in which hits are shown more often than they occur. On the % scale 0 is the no-effect control and ±100 the full control effect.

SMILES	Methyltransferases
CCc1ccc(C2c3cccn3-c3ccccc3CN2C(=O)Nc2cccc(C)c2C)cc1 (stereo not given)	i
NCCc1ccc(O)cc1	+
O=S1(=O)N(CCN2CC=C(c3c[nH]c4cc(F)ccc34)CC2)c2cccc3c2N1CCC3	+
CCC1c2cccn2-c2ccccc2CN1C(=O)NCc1ccccc1 (stereo not given)	i
CC(N)Cc1c[nH]c2ccccc12 (stereo not given)	i
COc1ccc(NC(=O)N2Cc3ccccc3-n3cccc3C2c2ccccc2)cc1OC (stereo not given)	i
CCOC(=O)Cc1ccc(NC(=O)N2Cc3ccccc3-n3cccc3C2c2ccc(CC)cc2)cc1 (stereo not given)	i
CCOc1ccc(C2c3cccn3-c3ccccc3CN2C(=O)Nc2cccc(C)c2)cc1 (stereo not given)	i
CC(C)CCNC(=O)N1Cc2ccccc2-n2cccc2C1c1ccc(Cl)cc1 (stereo not given)	i
CC(C)c1ccc(C2c3cccn3-c3ccccc3CN2C(=O)NCc2ccco2)cc1 (stereo not given)	i
CCC1c2cccn2-c2ccccc2CN1C(=O)Nc1ccccc1Br (stereo not given)	i
COc1ccc(C2c3cccn3-c3ccccc3CN2C(=O)Nc2cccc(C)c2)cc1OC (stereo not given)	i
NC(Cc1cc(O)c(O)cc1O)C(=O)O (stereo not given)	+
O=C(Nc1ccccc1Cl)N1Cc2ccccc2-n2cccc2C1c1ccccc1 (stereo not given)	i
Oc1ccc2c(c1)C13CCCC[C@H]1[C@@H](C2)N(CC1CCC1)CC3	+
COCCCNC(=O)N1Cc2ccccc2-n2cccc2C1c1ccc(Cl)cc1 (stereo not given)	i
Cc1[nH]c2ccc(Cl)cc2c1CCN(C)C	+
CCCN(CCC)[C@@H]1CCc2cccc(O)c2C1	i
O=C(NC1CCCC1)N1Cc2ccccc2-n2cccc2C1c1ccc(F)cc1 (stereo not given)	i
CSc1ccc(C2c3cccn3-c3ccccc3CN2C(=O)Nc2ccc(C)c(Cl)c2)cc1 (stereo not given)	i
COc1ccccc1-c1cc([C@H]2CN3CC[C@H]2C[C@@H]3CNC(=O)N2CCOCC2)n(C)n1	i
CCCN(CCC)[C@@H]1CCc2ccc(O)cc2C1	i
CCOc1ccc(C2c3cccn3-c3ccccc3CN2C(=O)Nc2ccc3c(c2)OCCO3)cc1 (stereo not given)	i
CCCN(CCC)C1CCc2ccc(O)cc2C1 (stereo not given)	+
CC(C)c1cccc(C(C)C)c1O	i
SMILES	Methyltransferases
Cc1ccc(C2c3cccn3-c3ccccc3CN2C(=O)Nc2ccccc2Br)cc1 (stereo not given)	i
CCOc1ccc(C2c3cccn3-c3ccccc3CN2C(=O)Nc2cccc(SC)c2)cc1 (stereo not given)	i
CC(=O)C1=C(O)[C@@H]2[C@H]3c4c[nH]c5cccc(c45)C[C@H]3C(C)(C)N2C1=O	+
Cc1cc(C)cc(NC(=O)N2Cc3ccccc3-n3cccc3C2c2ccc(N(C)C)cc2)c1 (stereo not given)	i
Cc1ccccc1C1c2cccn2-c2ccccc2CN1C(=O)Nc1cccc(Br)c1 (stereo not given)	i
CCOC(=O)CNC(=O)N1Cc2ccccc2-n2cccc2C1c1cccs1 (stereo not given)	i
CCc1ccc(C2c3cccn3-c3ccccc3CN2C(=O)Nc2cc(OC)ccc2OC)cc1 (stereo not given)	i
CC(C)C1c2cccn2-c2ccccc2CN1C(=O)Nc1cccc(Br)c1 (stereo not given)	i
NNC(=O)c1ccc(O)cc1	i
CSc1ccc(C2c3cccn3-c3ccccc3CN2C(=O)NCc2ccccc2)cc1 (stereo not given)	i
COc1cc(N2CCN(C)CC2)ccc1N	+
CCOc1ccccc1NC(=O)N1Cc2ccccc2-n2cccc2C1c1ccccc1C (stereo not given)	i
COc1cccc(NC(=O)N2Cc3ccccc3-n3cccc3C2c2cc(F)cc(F)c2)c1 (stereo not given)	i
COC(=O)CCNC(=O)N1Cc2ccccc2-n2cccc2C1c1ccccc1Cl (stereo not given)	i
COc1ccc(NC(=O)N2Cc3ccccc3-n3cccc3C2c2ccccc2C)cc1 (stereo not given)	i
CC[C@@H](CO)NC(=O)[C@@H]1C=C2c3cccc4c3c(cn4C)C[C@H]2N(C)C1	+
CN(C)c1ccc(C2c3cccn3-c3ccccc3CN2C(=O)NCCc2ccccc2)cc1 (stereo not given)	i
O=C(Nc1ccc(F)cc1)N1Cc2ccccc2-n2cccc2C1c1cccs1 (stereo not given)	i
CCOC(=O)CNC(=O)N1Cc2ccccc2-n2cccc2C1c1ccc(OC)c(OC)c1 (stereo not given)	i
Cc1ccc(NC(=O)N2Cc3ccccc3-n3cccc3C2C(C)C)c(C)c1 (stereo not given)	i
CCOc1ccccc1NC(=O)N1Cc2ccccc2-n2cccc2C1C(C)C (stereo not given)	i
CCC1c2cccn2-c2ccccc2CN1C(=O)Nc1cc(Cl)ccc1C(=O)OC (stereo not given)	i
COc1cccc(CNC(=O)N2Cc3ccccc3-n3cccc3C2c2ccc(C(C)C)cc2)c1 (stereo not given)	i
Cc1cccc(NC(=O)N2Cc3ccccc3-n3cccc3C2c2ccc(Cl)cc2)c1 (stereo not given)	i
COC(=O)CCNC(=O)N1Cc2ccccc2-n2cccc2C1c1ccc(C(C)C)cc1 (stereo not given)	i
SMILES	Methyltransferases
Cc1o[nH]c(=O)c1CC(N)C(=O)O (stereo not given)	i
COc1cccc(NC(=O)N2Cc3ccccc3-n3cccc3C2c2ccccc2)c1 (stereo not given)	i
CNc1ccc2oc(C[C@H]3O[C@@]4(CC[C@H]3C)O[C@H]([C@H](C)C(=O)c3ccc[nH]3)[C@H](C)C[C@H]4C)nc2c1C(=O)O	+
COc1cccc(CNC(=O)N2Cc3ccccc3-n3cccc3C2c2cc(F)cc(F)c2)c1 (stereo not given)	i
CC(C)[C@@H](CN1CC[C@@](C)(c2cccc(O)c2)[C@@H](C)C1)NC(=O)[C@H]1Cc2ccc(O)cc2CN1	i
CCOc1ccc(C2c3cccn3-c3ccccc3CN2C(=O)Nc2ccccc2CC)cc1 (stereo not given)	i
COc1ccc(C2c3cccn3-c3ccccc3CN2C(=O)NC2CCCC2)cc1OC (stereo not given)	i

Assay outcomes deposited in PubChem by National Center for Advancing Translational Sciences (NCATS).
